TDP1 cell noCPT – qHTS for Inhibitors of human tyrosyl-DNA phosphodiesterase 1 (TDP1): qHTS in cells in absence of CPT | DT40 Tdp1-/- hTDP1 cells, no CPT, ATP luminescence, 48 h | Potency, µM (highest dose often 46.2 µM), hits mostly inhibitors | 420,000 tested, 15% active; note: nearly all actives have a fitted effect of over 55% in size
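DT40 Tdp1-/-;hTDP1 cells, no CPT (DMSO vehicle only), 400 cells/well; compounds pin-transferred; ≥48 hr, 37 °C; CellTiter-Glo 30 min RT dark, luminescence read.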
IL-1B inflam inh – qHTS for Inhibitors of Inflammasome Signaling: IL-1-beta AlphaLISA Primary Screen. THP-1 LPS/ATP IL-1B secretion, AlphaLISA, 16 h; hits give low values. activity change, % at 57.5 µM. 360,000 tested, 4.7% active; in the data active = activity change below about -50%; inconclusive = mostly about -30% to -49%
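THP-1 cells pretreated 1 hr with compounds (up to 57.5 uM final), then stimulated with LPS (250 ng/mL final) plus ATP (1.25 mM final); secreted IL-1B measured by AlphaLISA after 16 hr, decreased signal indicating inhibition.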
DT40 TDP1 CPT – qHTS for Inhibitors of human tyrosyl-DNA phosphodiesterase 1 (TDP1): qHTS in cells in presence of CPT. chicken DT40 Tdp1-/-;hTDP1 cells + 20 nM CPT, ATP luminescence, 48 h. Potency, µM (series often up to 46.2 µM), usual class: inhibitors. 420,000 tested, 12% active; note: nearly all actives have a fitted effect of over 55% in size
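Chicken DT40 Tdp1-/- cells complemented with human TDP1, 400 cells/well, exposed to compounds plus 20 nM camptothecin for at least 48 h at 37 C; viability read as ATP content by CellTiter-Glo luminescence.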
HT1080 IDH1KD tx – qHTS for induction of synthetic lethality in tumor cells producing 2HG: qHTS for the HT-1080-IDH1KD cell line; 360,000 tested, 2% active; Potency, µM (top dose mostly 46.1 µM), actives largely listed as cytotoxic; HT-1080 IDH1 knockdown viability, ATP luminescence, 48 h
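IDH1KD HT-1080 cells, 750/well, RPMI + 5% FBS; compound pinned after 2 h settling; 48 h, 37 °C; CellTiter-Glo luminescence; % activity normalised to DMSO and no-cell wells; curves fitted, classed by r2 and efficacy.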
HT1080NT lethal – qHTS for induction of synthetic lethality in tumor cells producing 2HG: qHTS for the HT-1080-NT fibrosarcoma cell line; HT-1080-NT fibrosarcoma viability, CellTiter-Glo ATP luminescence, 48 h; Potency, µM (titrated, usually from 46.1 µM), actives largely listed as cytotoxic; 360,000 tested, 1.6% active; AID 686970, 2013;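 note: NT is the 2HG producing partner of a matched IDH1 knockdown line; nearly all actives have a fitted effect of over 55% in size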
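HT-1080-NT fibrosarcoma cells (2HG-overproducing), 750 cells/well in RPMI with 5% FBS, dosed after 2 h and incubated 48 h at 37C. CellTiter-Glo luminescence normalized to DMSO and no-cell wells; concentration-response curves fitted and classed.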
Large screens that a line does not name were inactive. Rows were chosen to be rich in hits. Some 19% of all compounds tested hit in one or more screens of this group. Unless noted, calls come from the whole dose curve; as a rule, active = well fitted curve in the direction sought with a large enough effect; inconclusive = small, poorly fitted or top-dose-only effect, or another doubt; inactive = no such curve, though single readings can be large; an effect the other way counts as inactive or inconclusive.

O=C(O)c1ccccc1-c1c2cc(Br)c(=O)cc-2oc2[c]([Hg])c(O)c(Br)cc12	TDP1 cell noCPT 0.581µM, DT40 TDP1 CPT 1.46µM (no result: IL-1B inflam inh, HT1080 IDH1KD tx, HT1080NT lethal)
NCC(CC(=O)O)C1CCCCC1 (centres undefined)	none
CCOC(=O)CC1c2ccccc2-n2nncc2CN1CC1CCCCC1 (centres undefined)	TDP1 cell noCPT inconclusive, DT40 TDP1 CPT inconclusive
N#CCC(=O)NN1Cc2ccccc2C1=N	none
CCOc1ccc(N(C(C)C(=O)Nc2cc(Cl)ccc2OC)S(C)(=O)=O)cc1 (centres undefined)	TDP1 cell noCPT 0.52µM, DT40 TDP1 CPT 0.58µM (no result: IL-1B inflam inh, HT1080 IDH1KD tx, HT1080NT lethal)
COc1cc(C)c(CNCCc2c[nH]c3ccccc23)cc1C	TDP1 cell noCPT 7.3µM, IL-1B inflam inh -72, DT40 TDP1 CPT 8.2µM, HT1080 IDH1KD tx inconclusive, HT1080NT lethal inconclusive
COc1ccccc1NC(=O)Cn1c(=O)oc2cc(S(=O)(=O)N3CCCC3)ccc21	TDP1 cell noCPT inconclusive
C=C1C(=O)O[C@@H]2C[C@@H](C)[C@@H]3C=CC(=O)[C@@]3(C)[C@@H](OC(C)=O)[C@H]12	TDP1 cell noCPT 0.65µM, IL-1B inflam inh inconclusive, DT40 TDP1 CPT 0.82µM, HT1080 IDH1KD tx 4.6µM, HT1080NT lethal 6.5µM
Cc1ccc2nc(N3CCC(C(=O)N4CCC5(CC4)OCCO5)CC3)sc2c1	TDP1 cell noCPT inconclusive, DT40 TDP1 CPT inconclusive
COc1ccc(-n2nnnc2C(c2ccnc3ccccc23)N2CCC3(CC2)C(=O)NCN3c2ccccc2)cc1 (centres undefined)	TDP1 cell noCPT 23.1µM, DT40 TDP1 CPT inconclusive, HT1080 IDH1KD tx inconclusive, HT1080NT lethal inconclusive
O=C(c1c[nH]cc1-c1ccccc1)c1cccc2ccccc12	TDP1 cell noCPT 15µM, DT40 TDP1 CPT 18µM, HT1080 IDH1KD tx 15µM, HT1080NT lethal 23µM
O=C(Cc1ccccc1)OCC(=O)c1ccc(F)cc1	none
CCc1ccc2c(c1)Sc1ccccc1CC2N1CCN(C)CC1 (centres undefined)	TDP1 cell noCPT 18µM, IL-1B inflam inh -65, DT40 TDP1 CPT inconclusive
C(=N\NC1=NCCCCC1)/c1c[nH]c2ccccc12	TDP1 cell noCPT inconclusive, DT40 TDP1 CPT inconclusive
CCCCCCOc1ccc(CN2CCN(CC)CC2)cc1	TDP1 cell noCPT 23µM, IL-1B inflam inh inconclusive, DT40 TDP1 CPT inconclusive, HT1080 IDH1KD tx inconclusive, HT1080NT lethal inconclusive
COc1ccc(N2C(=O)NC(=O)/C(=C\c3cn(C)c4ccccc34)C2=O)cc1	none
Cc1cc(OCC(=O)NCC(O)c2ccccc2)c2c3c(c(=O)oc2c1)CCCC3 (centres undefined)	TDP1 cell noCPT 18µM, DT40 TDP1 CPT inconclusive
COc1ccc(CCn2c(O)c(C=NCCCO)c(=O)[nH]c2=O)cc1OC	none
O=C(O)c1cc(O)c(O)c(O)c1	TDP1 cell noCPT 0.92µM, DT40 TDP1 CPT 0.58µM (no result: IL-1B inflam inh, HT1080 IDH1KD tx, HT1080NT lethal)
COc1ccc(Sc2cnn(-c3ccccc3)c(=O)c2Cl)cc1	TDP1 cell noCPT inconclusive, IL-1B inflam inh inconclusive, DT40 TDP1 CPT inconclusive
Cc1cccc(N(C)S(=O)(=O)c2cc(-c3cnc(C4CC4)o3)ccc2C)c1	TDP1 cell noCPT 23µM, DT40 TDP1 CPT 16µM (no result: IL-1B inflam inh, HT1080 IDH1KD tx, HT1080NT lethal)
Cc1ccc(Cn2ccccc2=N)cc1	none
Cc1ccc(NC(=O)c2cn(CCC#N)nc2-c2ccc3c(c2)OCCO3)c([N+](=O)[O-])c1	TDP1 cell noCPT 6.51µM, DT40 TDP1 CPT inconclusive
Nc1nnc(P(c2ccccc2)c2ccccc2)s1	TDP1 cell noCPT inconclusive, DT40 TDP1 CPT inconclusive
COc1cccc(OC)c1C1=NCC(=O)Nc2c1oc1ccc(Br)cc21	TDP1 cell noCPT 0.92µM, DT40 TDP1 CPT 0.92µM, HT1080 IDH1KD tx 2.9µM, HT1080NT lethal inconclusive
C[C@@H]1COc2cccc(N3CCN(C)CC3)c2S(=O)(=O)N1	none
COc1ccc(CCNC(=O)c2cnc3sc(N4CCCCCC4)nn3c2=O)cc1	TDP1 cell noCPT 9.2µM, DT40 TDP1 CPT 21µM (no result: IL-1B inflam inh, HT1080 IDH1KD tx, HT1080NT lethal)
COc1ccc(CNCCc2ccccc2F)c(OC)c1C	TDP1 cell noCPT 23µM, IL-1B inflam inh -65, DT40 TDP1 CPT 15µM
COc1ccccc1N1C(=O)NC(=O)/C(=C/c2ccc3c4c(cccc24)CC3)C1=O	TDP1 cell noCPT inconclusive, IL-1B inflam inh inconclusive, DT40 TDP1 CPT inconclusive
O=C(C1CCN(c2nc3ccc(Br)cc3s2)CC1)N1CCC2(CC1)OCCO2	TDP1 cell noCPT 12µM, DT40 TDP1 CPT 12µM
COc1cc2c(c(OC)c1O)-c1ccc(OC)c(=O)cc1C(NC(=O)C(F)(F)F)CC2 (centres undefined)	TDP1 cell noCPT 0.16µM, DT40 TDP1 CPT 0.1µM, HT1080 IDH1KD tx inconclusive, HT1080NT lethal 0.013µM
COc1ccccc1N1C(=O)NC(=O)/C(=C/c2ccc([N+](=O)[O-])s2)C1=O	TDP1 cell noCPT 15µM, IL-1B inflam inh -62, DT40 TDP1 CPT 8.2µM, HT1080 IDH1KD tx inconclusive
CN1CCN(c2csc3ccc(F)cc3c2=O)CC1	none (no result: IL-1B inflam inh, HT1080 IDH1KD tx, HT1080NT lethal)
CCOC(=O)C(O)(c1ccc(NC(=O)Oc2ccccc2)cc1)C(F)(F)F (centres undefined)	TDP1 cell noCPT inconclusive
CSc1ncc(CN2CCCC(C(=O)c3sccc3C)C2)cn1 (centres undefined)	TDP1 cell noCPT inconclusive, DT40 TDP1 CPT inconclusive
O=C(CSc1nc(-c2ccccc2)c(-c2ccccc2)[nH]1)Nc1nccs1	TDP1 cell noCPT inconclusive, DT40 TDP1 CPT inconclusive, HT1080 IDH1KD tx inconclusive, HT1080NT lethal inconclusive
Cn1c(=O)oc2cc(S(=O)(=O)N3CCC(C(=O)N4CCN(c5ccccc5)CC4)CC3)ccc21	TDP1 cell noCPT 20.6µM, DT40 TDP1 CPT inconclusive
CNS(=O)(=O)c1cc(NC(=O)c2cccc3cccnc23)ccc1C	TDP1 cell noCPT 21µM, IL-1B inflam inh inconclusive, DT40 TDP1 CPT 23µM
COc1ccc(CNCCc2c[nH]c3ccccc23)c(OC)c1C	TDP1 cell noCPT 7.3µM, DT40 TDP1 CPT 5.8µM, HT1080 IDH1KD tx 26µM, HT1080NT lethal inconclusive (no result: IL-1B inflam inh)
Clc1cccc(SC2CCNCC2)n1	TDP1 cell noCPT inconclusive (no result: IL-1B inflam inh, HT1080 IDH1KD tx, HT1080NT lethal)
Cc1ccsc1C(=O)C1CCCN(Cc2ccc(-n3cccn3)cc2)C1 (centres undefined)	TDP1 cell noCPT 14.6µM, DT40 TDP1 CPT 20.6µM, HT1080 IDH1KD tx inconclusive
COc1ccccc1N1C(=O)NC(=O)/C(=C\c2cnn(-c3ccccc3)c2)C1=O	TDP1 cell noCPT inconclusive, IL-1B inflam inh -90, DT40 TDP1 CPT inconclusive, HT1080 IDH1KD tx inconclusive, HT1080NT lethal inconclusive

Screening data from PubChem BioAssay.
